Measurements taken from PubChem BioAssay (NCATS).
Results filed as inconclusive are left out. Calls of active or inactive are those of the source. Unless noted, calls follow the shape of the full dose curve.

Tests used:
[1] = qHTS for Inhibitors of the Functional Ribonucleoprotein Complex (vRNP) of Lassa (LASV) Arenavirus: LASV Primary Screen - GLuc reporter signal (AID 1347082; calls by dose curve; tested in HEK293 reporter line; also: nearly all actives have a fitted effect of over 60% in size); settings: LASV minigenome vRNP, Gaussia luciferase reporter; series mostly up to 57.5 µM
[2] = qHTS for Inhibitors of the Functional Ribonucleoprotein Complex (vRNP) of Lassa (LASV) Arenavirus: Viability assay - alamar blue signal for LASV Primary Screen (AID 1347083; calls by dose curve; tested in HEK293 reporter line; also: nearly all actives have a fitted effect of over 80% in size); settings: cell viability, alamar blue fluorescence (LASV minigenome counter-screen); series mostly up to 57.5 µM
[3] = qHTS for Inhibitors of the Functional Ribonucleoprotein Complex (vRNP) of Lymphocytic Choriomeningitis Arenaviruses (LCMV): Viability assay - alamar blue signal for LCMV Primary Screen (AID 1347085; calls by dose curve; tested in HEK293 reporter line; also: nearly all actives have a fitted effect of over 80% in size); settings: alamar blue viability counter-screen, LCMV vRNP screen cells; series mostly up to 57.5 µM
[4] = target: Nucleoprotein (Lymphocytic choriomeningitis virus (strain Armstrong)) (UniProt P09992); assay: qHTS for Inhibitors of the Functional Ribonucleoprotein Complex (vRNP) of Lymphocytic Choriomeningitis Arenaviruses (LCMV): LCMV Primary Screen - GLuc reporter signal (AID 1347086); settings: LCMV minigenome vRNP cell assay, Gaussia luciferase reporter; series mostly up to 57.5 µM; also: nearly all actives have a fitted effect of over 70% in size
[5] = qHTS of pediatric cancer cell lines to identify multiple opportunities for drug repurposing: Primary screen for TC32 cells (AID 1347089; active = well fitted curve in the direction sought with a large enough effect; an effect the other way counts as inactive or inconclusive; also: nearly all actives have a fitted effect of over 60% in size); settings: TC32 Ewing sarcoma viability, CellTiter-Glo luminescence, 48 h; series mostly up to 45.8 µM
Outline: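 In the primary qHTS, MIPE compounds were tested at 11 concentrations (0.78 nM to 46 µM) and NPC compounds at 8 (0.59 nM to 46 µM) on TC32 cells for 48 h. CellTiter-Glo luminescence gave viability.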

[6] = qHTS of pediatric cancer cell lines to identify multiple opportunities for drug repurposing: Primary screen for DAOY cells (AID 1347090; active = well fitted curve in the direction sought with a large enough effect; an effect the other way counts as inactive or inconclusive; also: nearly all actives have a fitted effect of over 55% in size); settings: DAOY medulloblastoma viability, CellTiter-Glo luminescence, 48 h; series mostly up to 46 µM
Outline: (§1)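 Viability measured as metabolically active cells via CellTiter-Glo luminescence following 48 hours of compound exposure, 11-point dilutions in confirmatory testing. 500-1,000 cells/well plated 5 hours before dosing; controls were DMSO and 2.3 µM bortezomib.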

[7] = qHTS of pediatric cancer cell lines to identify multiple opportunities for drug repurposing: Primary screen for SJ-GBM2 cells (AID 1347091; active = well fitted curve in the direction sought with a large enough effect; an effect the other way counts as inactive or inconclusive); settings: SJ-GBM2 viability, CellTiter-Glo luminescence, 48 h; series mostly up to 46 µM
Outline: as §1

[8] = qHTS of pediatric cancer cell lines to identify multiple opportunities for drug repurposing: Primary screen for A673 cells (AID 1347092; active = well fitted curve in the direction sought with a large enough effect; an effect the other way counts as inactive or inconclusive; also: nearly all actives have a fitted effect of over 45% in size); settings: A673 Ewing sarcoma viability, CellTiter-Glo ATP luminescence, 48 h; series mostly up to 46 µM
Outline: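 48 h compound exposure, A673, 500-1,000 cells/well, 37 degrees C/5% CO2. MIPE: 11-point, 0.78 nM-46 µM; NPC: 8-point, 0.59 nM-46 µM (final). Readout CellTiter-Glo luminescence after 15 min RT.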

[9] = qHTS of pediatric cancer cell lines to identify multiple opportunities for drug repurposing: Primary screen for SK-N-MC cells (AID 1347093; active = well fitted curve in the direction sought with a large enough effect; an effect the other way counts as inactive or inconclusive); settings: SK-N-MC viability, CellTiter-Glo luminescence, 48 h; series mostly up to 46 µM
Outline: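 Metabolically active cells were quantified by ATP-dependent luminescence (CellTiter-Glo, 15 min at room temperature) following 48 h treatment. Cells had been plated at 500-1,000 per well and settled for 5 h beforehand.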

Measured: Potency

Nucleoprotein (Lymphocytic choriomeningitis virus (strain Armstrong)), sequence (P09992 whole entry, looked up): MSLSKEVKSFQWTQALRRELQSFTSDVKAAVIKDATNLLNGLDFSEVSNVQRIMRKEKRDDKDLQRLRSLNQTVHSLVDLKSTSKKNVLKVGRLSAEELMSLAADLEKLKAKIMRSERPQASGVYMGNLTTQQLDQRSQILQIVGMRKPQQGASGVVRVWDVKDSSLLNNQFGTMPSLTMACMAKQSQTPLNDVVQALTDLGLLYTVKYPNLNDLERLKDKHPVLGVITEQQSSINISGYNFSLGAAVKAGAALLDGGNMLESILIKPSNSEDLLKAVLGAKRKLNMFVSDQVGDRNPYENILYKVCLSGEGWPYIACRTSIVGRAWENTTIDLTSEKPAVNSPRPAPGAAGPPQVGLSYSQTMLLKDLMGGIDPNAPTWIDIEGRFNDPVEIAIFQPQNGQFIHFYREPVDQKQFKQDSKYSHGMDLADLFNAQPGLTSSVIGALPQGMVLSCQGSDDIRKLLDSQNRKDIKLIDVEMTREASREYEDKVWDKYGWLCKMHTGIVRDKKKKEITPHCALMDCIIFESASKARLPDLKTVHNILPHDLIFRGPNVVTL

O=C(O)Cc1sc(-c2ccccc2)nc1-c1ccc(Cl)cc1
inactive: [1] | [2] | [3] | [4]

C[C@@H](O)[C@H]1C(=O)N2C(C(=O)O)=C(SCCN=CN)C[C@H]12
inactive: [1] | [2] | [3] | [4]

COc1cc(OC)nc(O[C@H](C(=O)O)C(OC)(c2ccccc2)c2ccccc2)n1
inactive: [1] | [2] | [3] | [4]

C[C@H]1[C@@H]2Cc3ccc(O)cc3[C@@]1(C)CCN2C
inactive: [1] | [2] | [3] | [4] | [5] | [6] | [7] | [8]

O=C(Oc1ccccc1)c1ccccc1O
inactive: [1] | [2] | [3] | [4]

CNC(C)(C)Cc1ccccc1
inactive: [1] | [2] | [3] | [4] | [5] | [6] | [7] | [8] | [9]

C#C[C@]1(O)CC[C@H]2[C@@H]3CCC4=CC(=O)CC[C@]4(C)[C@H]3CC[C@@]21C
inactive: [1] | [2] | [3] | [4] | [5] | [6] | [7] | [8] | [9]

Cc1[nH]cnc1-c1ccc(Cl)cc1
inactive: [1] | [2] | [3] | [4]

Oc1ccccc1C=NCc1ccccc1
inactive: [1] | [2] | [3] | [4]

Cc1c[nH]c2ccccc12
inactive: [1] | [2] | [3] | [4]

COC(=O)c1ccc(O)cc1
inactive: [1] | [2] | [3] | [4]

S=P(N1CC1)(N1CC1)N1CC1
inactive: [1] | [2] | [3] | [4]

CCc1oc2ccccc2c1C(=O)c1cc(I)c(O)c(I)c1
inactive: [1] | [2] | [3] | [4]
